According to PubChem BioAssay (NCI):
The panel holds about 83,000 compounds, 20% with a hit somewhere; the sample as a whole holds those more often.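 Testing used 96-well plates and a 48-hour single-concentration exposure. Example: -40 means 40% of the starting cells died.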 Values without a mark were called inactive. Calls of active or inactive are those of the source.

What follows are compounds tested on EKVX NSCLC (assay: NCI-60 one-dose screen, 48 h (100 = growth as untreated, 0 = no growth, -100 = all killed)). Conditions: 10 µM unless noted.
Method: Growth inhibition of the EKVX human Non-Small Cell Lung tumor cell line is measured as a screen for anti-cancer activity. Cells are grown in 96 well plates and exposed to the test compound for 48 hours. Compounds are tested at a single concentration, which is 10^-5 M for most compounds. The reported endpoint is percent growth (GI% or GIPRCNT), where numbers from 0 - 100% represent growth inhibition, and numbers from -100% - 0 represent cell death. For example, a value of 40 represents 60% growth inhibition. A value of 0 means no net growth occurred over the course of the experiment. A value of -40 indicates 40% of cells at the beginning of the experiment died by the end of the experiment. A value of -100 means all cells are dead at the end of the experiment.
NCI-60 Human Tumor Cell Lines Screen was performed using the standard one-dose NCI protocol, which is described in more detail at https://dtp.cancer.gov/discovery_development/nci-60/default.htm.
Compounds with GIPRCNT values below 10 were considered active. Activity score was based on GIPRCNT using the following formula: […]
Score is 0 for GIPRCNT values of 100 or above, 50 for GIPRCNT values of 0, and 100 for GIPRCNT values of -100.

| SMILES | growth |
| --- | --- |
| N#Cc1cccc(F)c1 | 113% |
| CO/N=C(/C)c1ccc(NC(=O)CSc2nnc(-c3ccncc3)n2-c2ccccc2)cc1 | 64.3% |
| O=C(O)CCCN1C(=O)/C(=C/C(Cl)=C/c2ccccc2)SC1=S | 40.2% |
| O=C1c2c(c3c4ccccc4[nH]c3c3ccc4ccccc4c23)C(=O)N1CCN1CCCCC1 | 75.5% |
| C=C1C(=O)O[C@H]2[C@H]1CC/C(COC(=O)CCSCCC(=O)OC/C1=C/CC[C@@]3(C)O[C@H]3[C@H]3OC(=O)C(=C)[C@@H]3CC1)=C\CC[C@@]1(C)O[C@@H]21 | 12% |
| CN1CCN(Cc2ccc(NC(=O)c3cncc(C#Cc4cnc(N)c5ccccc45)c3)cc2C(F)(F)F)CC1 | -96.3% (active) |
| O=C1c2ccc3c4ccc5c6c(ccc(c7ccc(c2c37)C(=O)N1CCC[P+](c1ccccc1)(c1ccccc1)c1ccccc1)c64)C(=O)N(CCC[P+](c1ccccc1)(c1ccccc1)c1ccccc1)C5=O | 45.6% |
| CCN1CCN(c2cc(C(=O)Nc3nc(-c4cc(OC)c(OC)c(OC)c4)cs3)cc(C(F)(F)F)c2)CC1 | 64.9% |
| O=C(Nc1nn(-c2ccc(Cl)cc2Cl)nc1-c1ccccc1)c1ccccc1 | 113% |
| O=C1c2cccc(NCCN=Cc3cc(O)ccc3O)c2C(=O)c2c(NCCN=Cc3cc(O)ccc3O)cccc21 | 3.36% (active) |
| COc1ccc2cc(-c3ccc(NC(C)=O)c(=O)o3)ccc2c1 | 106% |
| Fc1ccc(-c2nn(-c3ccccc3)cc2-c2nc3ccccc3o2)cc1 | 84% |
| O=C1Nc2ccccc2/C1=C\c1nc(-c2ccccc2)n2ccccc12 | 74.1% |
| O=[N+]([O-])/C(=C/C=C/c1ccccc1)c1ccccc1 | 92.7% |
| N#Cc1c(NC(=O)c2ccccc2)sc2c1CCC(=O)C2 | 21.7% |
| N=C(N)c1ccc(-c2ccc(-c3ccc(Cl)cc3)s2)nc1 | 59.1% |
| Cc1ccc(-c2csc(NC(=O)CN3CCN(c4cc5c(cc4F)c(=O)c(C(=O)O)cn5C4CC4)CC3)n2)cc1 | 16.5% |
| Cc1ccc(-c2nc(/C=C3/C(=O)Nc4ccccc43)c3ccccn23)cc1 | 80.1% |
| CC1=Nc2cnc(Nc3ccc(OCCN4CCCCC4)cc3)nc2Nc2ccccc21 | 78.3% |
| CN1CCN(C(=O)OCc2ccc3c(Cl)cc(Cl)c(O)c3n2)CC1 | 79.7% |

| SMILES | growth |
| --- | --- |
| O=Cc1ccc([N+](=O)[O-])s1 | 114% |
| O=S(=O)(Nc1cc(Br)c(O)c2ccccc12)c1ccc(F)cc1 | 109% |
| Cc1ccc(Sc2oc(-c3ccc(C)cc3)nc2[P+](c2ccccc2)(c2ccccc2)c2ccccc2)cc1 | 6.65% (active) |
| CN1C(=O)/C(=C/c2cn(-c3ccccc3)nc2-c2ccccc2)SC1=S | 102% |
| Brc1ccc(-n2cc(-c3nn[nH]n3)c(-c3cccs3)n2)cc1 | 90.5% |
| O=C(c1cc2ccccc2o1)c1nn(-c2ccccc2)/c(=N/N=Cc2cn(-c3ccccc3)nc2-c2cc3ccccc3oc2=O)s1 | 92.7% |
| C=CCc1c2c(c(OC)c3ccoc13)C(=O)/C(=C/c1ccccc1OC)O2 | 60.6% |
| O=S(=O)(NCCNc1cc(-c2c(-c3cccc(O)c3)nc3sccn23)ccn1)c1ccc(C(F)(F)F)cc1 | 35.7% |
| COCCn1cc(-c2nc(-c3cc4cccnc4n3CCOC)cs2)c2cc(OC)ccc21 | 26% |
| Cc1ccc(-c2nc(N3CCNCC3)c3oc(-c4ccccc4)nc3n2)cc1 | 101% |
| CCOC(=O)c1nc(Nc2ccc(NC(=O)Nc3ccc(F)cc3)cc2)c2ccccc2n1 | 97.4% |
| CS(=O)(=O)Nc1cc(-c2ccc3ncnc(Nc4ccc5c(cnn5Cc5ccccn5)c4)c3c2)cnc1Cl | 80.8% |
| Clc1ccc(Nc2nnc(COc3ccccc3)c3ccccc23)cc1 | 6.53% (active) |
| CCc1n(Cc2ccc3ccccc3c2)cc[n+]1Cc1ccc2ccccc2c1 | 11.9% |
| O=C1/C(=C\c2cn(-c3ccccc3)nc2-c2ccc(-c3cccs3)cc2)CCc2ccccc21 | 68.5% |
| O=C1COCCN1c1ccc(Nc2nc(Cl)nc(OCc3cn(Cc4ccccc4)nn3)n2)cc1 | 99.5% |
| CCN1C(=O)N(CC)C2C1NN=c1s/c(=C\c3cccc([N+](=O)[O-])c3)c(=O)n12 (stereo not given) | 50.5% |
| CCN(CC)CCSc1nc(-c2ccccc2)c(C#N)c(=O)[nH]1 | 91.8% |
| O=S(=O)(NCCNc1nccc(-c2c(-c3cccc(F)c3)nc3occn23)n1)c1ccc(Br)cc1 | 89.5% |
| COC(=O)[C@H]1CCCN1C[C@@H](O)CN1C(=O)/C(=C\c2cc(OC)c(OC)c(OC)c2)c2ccccc21 | 104% |
